# Assay results as given in PubChem BioAssay (Tox21).
# Values without a mark were called inactive. Inconclusive results are not listed. Entries that show only a call come without a potency. Active and inactive are the calls of the source. The call rests on the fitted dose curve; in most records, active means well fitted curve in the direction sought with a large enough effect in the repeat runs; inconclusive means weak or mixed curves; inactive means no such curve, though single readings can be large; an effect the other way counts as inactive or inconclusive.
# Assays:
# [1] = qHTS RealTime-Glo MT Cell Viability Assay in HepG2 cells - 40 hour (AID 1224870); further: nearly all actives have a fitted effect of over 50% in size
# Procedure, shortened: (§1)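 HepG2 cells (600/well) mixed with RealTime-Glo MT reagent, settled 5 h at 37 C/5% CO2 before compound addition. Nonlytic NanoLuc luminescence from viable-cell prosubstrate reduction read repeatedly during 40 h treatment at 37 C.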
# [2] = A CellTox Green Cytotoxicity Assay to monitor cytotoxicity in HEK293 cells - 40 hour (AID 1224871); further: nearly all actives have a fitted effect of over 45% in size; further: potency means the concentration at half of the fitted maximal effect
# Procedure, shortened: (§2)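 Nonlytic real-time cytotoxicity: HEK293 + CellTox Green reagent plated, 5 h preincubation, pintool compound addition (23 nL in DMSO), 37 C for 40 h, fluorescence measured at successive time points.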
# [3] = qHTS RealTime-Glo MT Cell Viability Assay in HEK293 cells - 16 hour (AID 1224872); further: top concentration of the series differs between compounds; nearly all actives have a fitted effect of over 50% in size
# Procedure, shortened: (§3)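 Nonlytic real-time viability readout: viable cells convert prosubstrate to NanoLuc substrate, giving luminescence proportional to live cell number. HEK293, 600 cells/well, compound added after 5 h, continuous culture at 37 C.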
# [4] = qHTS RealTime-Glo MT Cell Viability Assay in HepG2 cells - 8 hour (AID 1224873); further: nearly all actives have a fitted effect of over 55% in size
# Procedure, shortened: as §1
# [5] = A CellTox Green Cytotoxicity Assay to monitor cytotoxicity in HEK293 cells - 24 hour (AID 1224875); further: nearly all actives have a fitted effect of over 45% in size; further: potency means the concentration at half of the fitted maximal effect
# Procedure, shortened: as §2
# [6] = A CellTox Green Cytotoxicity Assay to monitor cytotoxicity in HepG2 cells - 16 hour (AID 1224876); further: nearly all actives have a fitted effect of over 45% in size; further: potency means the concentration at half of the fitted maximal effect
# Procedure, shortened: (§4)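 Read-out is fluorescence of a cyanine dye excluded from live cells that stains DNA of dead HepG2 cells, with signal proportional to cytotoxicity. Plates were read at 0, 8, 16, 24, 32 and 40 h after compound addition.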
# [7] = qHTS RealTime-Glo MT Cell Viability Assay in HepG2 cells - 32 hour (AID 1224877); further: nearly all actives have a fitted effect of over 55% in size
# Procedure, shortened: (§5)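 Luminescence read-out: viable HepG2 cells reduce a prosubstrate to a NanoLuc substrate, giving a signal proportional to live cell number. Reads taken at 0, 8, 16, 24, 32 and 40 h of compound exposure at 37 C.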
# [8] = A CellTox Green Cytotoxicity Assay to monitor cytotoxicity in HepG2 cells - 24 hour (AID 1224878); further: nearly all actives have a fitted effect of over 45% in size; further: potency means the concentration at half of the fitted maximal effect
# Procedure, shortened: as §4
# [9] = A CellTox Green Cytotoxicity Assay to monitor cytotoxicity in HepG2 cells - 40 hour (AID 1224879); further: nearly all actives have a fitted effect of over 40% in size; further: potency means the concentration at half of the fitted maximal effect
# Procedure, shortened: as §4
# [10] = qHTS RealTime-Glo MT Cell Viability Assay in HEK293 cells - 0 hour (AID 1224880)
# Procedure, shortened: (§6)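 Cells were seeded together with NanoLuc luciferase and a prosubstrate that viable cells reduce to a luciferase substrate. After a 5 h incubation at 37 C/5% CO2, compounds were added and luminescence was measured repeatedly during 40 h of treatment.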
# [11] = A CellTox Green Cytotoxicity Assay to monitor cytotoxicity in HepG2 cells - 0 hour (AID 1224882); further: nearly all actives have a fitted effect of over 35% in size; further: potency means the concentration at half of the fitted maximal effect
# Procedure, shortened: as §4
# [12] = A CellTox Green Cytotoxicity Assay to monitor cytotoxicity in HepG2 cells - 32 hour (AID 1224883); further: nearly all actives have a fitted effect of over 50% in size; further: potency means the concentration at half of the fitted maximal effect
# Procedure, shortened: as §4
# [13] = A CellTox Green Cytotoxicity Assay to monitor cytotoxicity in HEK293 cells - 8 hour (AID 1224884); further: nearly all actives have a fitted effect of over 35% in size; further: potency means the concentration at half of the fitted maximal effect
# Procedure, shortened: as §2
# [14] = qHTS RealTime-Glo MT Cell Viability Assay in HepG2 cells - 16 hour (AID 1224885); further: nearly all actives have a fitted effect of over 50% in size
# Procedure, shortened: as §5
# [15] = qHTS RealTime-Glo MT Cell Viability Assay in HEK293 cells - 24 hour (AID 1224886)
# Procedure, shortened: as §3
# [16] = qHTS RealTime-Glo MT Cell Viability Assay in HEK293 cells - 8 hour (AID 1224887); further: nearly all actives have a fitted effect of over 50% in size; further: potency means the concentration at half of the fitted maximal effect
# Procedure, shortened: as §6
# [17] = A CellTox Green Cytotoxicity Assay to monitor cytotoxicity in HEK293 cells - 16 hour (AID 1224888); further: nearly all actives have a fitted effect of over 35% in size; further: potency means the concentration at half of the fitted maximal effect
# Procedure, shortened: as §2
# [18] = qHTS RealTime-Glo MT Cell Viability Assay in HepG2 cells - 0 hour (AID 1224889); further: nearly all actives have a fitted effect of over 50% in size
# Procedure, shortened: as §5
# [19] = qHTS RealTime-Glo MT Cell Viability Assay in HEK293 cells - 40 hour (AID 1224874); settings: RealTime-Glo luminescence; max response: stronger effect = lower value; further: nearly all actives have a fitted effect of over 50% in size
# Procedure, shortened: as §6
# [20] = A CellTox Green Cytotoxicity Assay to monitor cytotoxicity in HEK293 cells - 32 hour (AID 1224881); further: nearly all actives have a fitted effect of over 40% in size
# Procedure, shortened: as §2
SMILES,Potency [1],Potency [2],Potency [3],outcome [4],Potency [5],Potency [6],Potency [7],Potency [8],Potency [9],Potency [10],Potency [11],Potency [12],Potency [13],outcome [14],Potency [15],Potency [16],Potency [17],Potency [18],max response [19] [%],Potency [20]
CC(=O)c1cccnc1,inactive,inactive,inactive,inactive,inactive,inactive,inactive,inactive,inactive,inactive,inactive,inactive,inactive,inactive,inactive,inactive,inactive,inactive,–,–
O=C(O)c1cc(C(=O)O)cc([N+](=O)[O-])c1,inactive,inactive,inactive,–,inactive,inactive,inactive,inactive,inactive,–,inactive,inactive,inactive,inactive,inactive,inactive,inactive,inactive,8.3,inactive
CCCCCCCCCC(C)C=O (stereo not given),inactive,19.5 µM (active),inactive,–,21.9 µM (active),24.5 µM (active),inactive,24.5 µM (active),24.5 µM (active),inactive,24.5 µM (active),21.9 µM (active),24.5 µM (active),inactive,inactive,inactive,21.9 µM (active),inactive,12,–
O=[N+]([O-])c1ccccc1CCO,inactive,inactive,inactive,–,inactive,inactive,inactive,inactive,–,inactive,–,inactive,inactive,–,inactive,inactive,inactive,inactive,16.6,inactive
Cc1ccc2ccccc2c1[N+](=O)[O-],inactive,inactive,inactive,–,inactive,inactive,inactive,inactive,inactive,inactive,–,inactive,inactive,inactive,–,inactive,inactive,inactive,5.94,–
C/C(=C\C(C)CC(C)CC(C)C)C1CC(=O)OC1=O (stereo not given),inactive,inactive,inactive,–,inactive,inactive,inactive,inactive,–,inactive,inactive,inactive,inactive,–,inactive,inactive,inactive,inactive,–,inactive
Nc1ccc(F)cc1F,inactive,inactive,inactive,inactive,inactive,inactive,inactive,inactive,inactive,–,inactive,inactive,inactive,inactive,inactive,inactive,inactive,inactive,–,inactive
CC1=C(C)C(=O)C(C(CCCCCC(=O)O)c2ccccc2)=C(C)C1=O (stereo not given),inactive,inactive,–,inactive,inactive,inactive,inactive,inactive,inactive,inactive,inactive,inactive,inactive,inactive,inactive,10.7 µM (active),inactive,–,3.36,inactive
CCOCCn1c(N2CCCN(C)CC2)nc2ccccc21,inactive,inactive,–,inactive,inactive,inactive,inactive,inactive,inactive,inactive,inactive,inactive,inactive,inactive,inactive,inactive,inactive,inactive,-3.4,inactive
C[C@H](N)C(=O)N[C@@H](C)C(=O)NC1[C@H]2CN(c3nc4c(cc3F)c(=O)c(C(=O)O)cn4-c3ccc(F)cc3F)C[C@@H]12 (stereo not given in full),inactive,inactive,inactive,–,inactive,inactive,inactive,inactive,inactive,–,inactive,inactive,inactive,inactive,inactive,inactive,inactive,inactive,0.749,inactive
Cc1nc(C)c(C)nc1C,inactive,inactive,–,inactive,inactive,inactive,inactive,inactive,inactive,inactive,inactive,inactive,inactive,inactive,inactive,inactive,inactive,inactive,-5.51,inactive
Clc1nc2ccccc2nc1Cl,inactive,inactive,inactive,–,inactive,inactive,inactive,inactive,inactive,–,inactive,inactive,inactive,inactive,–,inactive,inactive,inactive,–,inactive
CCc1c(C)[nH]c2c1C(=O)C(CN1CCOCC1)CC2 (stereo not given),inactive,inactive,inactive,–,inactive,inactive,inactive,inactive,inactive,inactive,–,inactive,–,inactive,–,inactive,inactive,inactive,2.91,–
C[Si](C)(C)O[Si](C)(C)O[Si](C)(C)C,inactive,inactive,inactive,inactive,inactive,inactive,inactive,inactive,inactive,–,inactive,inactive,inactive,inactive,inactive,inactive,inactive,inactive,–,inactive
CCc1cnc(C(=O)O)c(C(=O)O)c1,inactive,inactive,inactive,inactive,inactive,inactive,inactive,inactive,inactive,–,inactive,inactive,inactive,inactive,inactive,inactive,inactive,inactive,–,–
